Experimental data: PubChem BioAssay (Tox21)
Records with an inconclusive call do not appear. Active and inactive are the calls of the source. Unless noted, calls follow the shape of the dose curve; as a rule, active = well fitted curve in the direction sought with a large enough effect in the repeat runs; inconclusive = weak or mixed curves; inactive = no such curve, though single readings can be large; an effect the other way counts as inactive or inconclusive.

Legend:
[1] = biological target: Luciferin 4-monooxygenase (Photinus pyralis) (UniProt P08659); assay: qHTS assay to identify small molecule inhibitors of firefly luciferase (AID 1224835); also: nearly all actives have a fitted effect of over 25% in size; also: potency is read from the fitted curve at half-maximal effect; as to activity change, negative = inhibition: series mostly up to about 120 µM
Chain of Luciferin 4-monooxygenase (Photinus pyralis) (P08659 whole entry, looked up): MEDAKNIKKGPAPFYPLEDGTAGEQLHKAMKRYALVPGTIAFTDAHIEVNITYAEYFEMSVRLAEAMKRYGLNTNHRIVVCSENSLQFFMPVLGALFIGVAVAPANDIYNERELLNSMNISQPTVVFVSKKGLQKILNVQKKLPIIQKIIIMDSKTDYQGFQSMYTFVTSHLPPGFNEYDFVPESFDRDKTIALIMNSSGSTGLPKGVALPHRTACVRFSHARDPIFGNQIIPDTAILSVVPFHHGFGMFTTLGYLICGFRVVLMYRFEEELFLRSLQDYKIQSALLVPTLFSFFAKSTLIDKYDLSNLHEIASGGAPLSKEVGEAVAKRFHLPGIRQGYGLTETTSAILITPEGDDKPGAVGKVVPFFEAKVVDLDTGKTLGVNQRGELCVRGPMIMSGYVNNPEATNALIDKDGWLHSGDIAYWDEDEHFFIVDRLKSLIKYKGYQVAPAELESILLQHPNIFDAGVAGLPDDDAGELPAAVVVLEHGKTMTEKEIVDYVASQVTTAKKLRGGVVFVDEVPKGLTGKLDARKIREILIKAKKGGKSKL
Procedure, shortened: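 Quantitative HTS format; KM concentrations of both substrates. Purified P. pyralis FLuc activity quantified from luminescence images.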

[2] = qHTS assay to identify small molecule antagonists of the constitutive androstane receptor (CAR) signaling pathway - cell viability counter screen (AID 1224837); also: nearly all actives have a fitted effect of over 45% in size; also: potency is read from the fitted curve at half-maximal effect; as to activity change, negative = cytotoxicity: series mostly up to about 92 µM
Procedure, shortened: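 Counter screen run in HepG2-CYP2B6-hCAR cells: 4 hr settle, compound titration (15 concentrations) with 50 nM CITCO, 23 hr at 37 C/5% CO2, CellTiter-Fluor fluorescence.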

[3] = biological target: Nuclear receptor subfamily 1 group I member 3 (Homo sapiens) (UniProt Q14994); assay: qHTS assay to identify small molecule agonists of the constitutive androstane receptor (CAR) signaling pathway (AID 1224839); also: nearly all actives have a fitted effect of over 15% in size; also: potency is read from the fitted curve at half-maximal effect
Chain of Nuclear receptor subfamily 1 group I member 3 (Homo sapiens) (Q14994 whole entry, looked up): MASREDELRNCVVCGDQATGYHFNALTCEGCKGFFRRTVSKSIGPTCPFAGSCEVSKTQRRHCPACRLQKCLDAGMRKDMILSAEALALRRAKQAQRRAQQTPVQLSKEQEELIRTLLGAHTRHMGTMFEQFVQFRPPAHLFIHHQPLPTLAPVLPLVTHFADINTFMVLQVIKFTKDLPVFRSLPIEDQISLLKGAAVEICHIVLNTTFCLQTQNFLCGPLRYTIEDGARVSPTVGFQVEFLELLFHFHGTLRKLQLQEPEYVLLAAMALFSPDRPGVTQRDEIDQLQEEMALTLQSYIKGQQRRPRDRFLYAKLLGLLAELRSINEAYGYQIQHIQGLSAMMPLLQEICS
Procedure, shortened: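 HepG2-CYP2B6-hCAR cells, 2500/well, 4 h pre-incubation; compounds 15 conc.; PK11195 0.75 uM final; 24 h, 37 C/5% CO2; ONE-Glo luciferase read.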

[4] = qHTS assay to identify small molecule antagonists of the estrogen related receptor signaling pathway with the pleiotropic PPARgamma coactivator (PGC) from Tox21 10K library - cell viability counter screen (AID 1224840; active = well fitted cell-killing curve with a large enough effect in the repeat runs, not every such curve was filed as active; also: nearly all actives have a fitted effect of over 40% in size; also: potency is read from the fitted curve at half-maximal effect)
Procedure, shortened: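 Following seeding of 2,000 PGC/ERR cells/well and 6 hours' incubation, test compounds were delivered in DMSO. The plates then sat 17.5 hours at 37 C before a fluorogenic live-cell protease reagent (CellTiter-Fluor) was read after 30 min.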

[5] = biological target: Thyrotropin receptor (Homo sapiens) (UniProt P16473); assay: qHTS assay to identify small molecule agonists of the thyroid stimulating hormone receptor (TSHR) signaling pathway (AID 1224843; calls by dose curve; also: nearly all actives have a fitted effect of over 45% in size)
Chain of Thyrotropin receptor (Homo sapiens) (P16473 whole entry, looked up): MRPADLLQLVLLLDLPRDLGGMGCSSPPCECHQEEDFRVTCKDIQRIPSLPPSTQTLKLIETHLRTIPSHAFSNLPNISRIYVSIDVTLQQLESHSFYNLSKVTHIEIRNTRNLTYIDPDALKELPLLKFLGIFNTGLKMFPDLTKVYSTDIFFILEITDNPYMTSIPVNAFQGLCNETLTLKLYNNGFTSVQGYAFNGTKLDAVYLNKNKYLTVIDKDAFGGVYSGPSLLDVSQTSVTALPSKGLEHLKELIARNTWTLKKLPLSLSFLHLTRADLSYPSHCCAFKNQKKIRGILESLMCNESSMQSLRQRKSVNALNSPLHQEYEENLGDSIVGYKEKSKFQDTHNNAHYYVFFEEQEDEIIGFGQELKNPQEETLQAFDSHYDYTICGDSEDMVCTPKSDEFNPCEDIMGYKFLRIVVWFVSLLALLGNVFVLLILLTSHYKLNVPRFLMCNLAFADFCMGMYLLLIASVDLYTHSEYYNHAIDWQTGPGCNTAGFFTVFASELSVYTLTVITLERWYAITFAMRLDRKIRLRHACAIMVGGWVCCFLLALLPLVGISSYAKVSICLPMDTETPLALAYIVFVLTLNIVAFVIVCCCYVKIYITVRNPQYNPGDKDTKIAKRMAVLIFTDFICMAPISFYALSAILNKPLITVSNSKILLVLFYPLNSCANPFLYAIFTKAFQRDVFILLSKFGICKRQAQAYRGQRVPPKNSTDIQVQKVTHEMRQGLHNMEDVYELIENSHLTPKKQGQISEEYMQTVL
Procedure, shortened: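 Cell line HEK293 with TSHR; density 800/well. Exposure 30 min RT. Readout HTRF cAMP (cAMP-d2/anti-cAMP-cryptate), 1 h RT before reading.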

[6] = biological target: Nuclear receptor subfamily 1 group I member 3 (Homo sapiens) (UniProt Q14994); assay: qHTS assay to identify small molecule antagonists of the constitutive androstane receptor (CAR) signaling pathway (AID 1224838);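 also: HepG2 cells stably expressing hCAR with CYP2B6 luciferase reporter stimulated by CITCO; nearly all actives have a fitted effect of over 40% in size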; also: potency is read from the fitted curve at half-maximal effect
Procedure, shortened: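 Cell line: HepG2 double-stable for hCAR and CYP2B6-2.2kb reporter. Agonist: CITCO, 50 nM final. Compounds: 15 concentrations, 24 h, 37 C. Detection: ONE-Glo luminescence.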

[7] = qHTS assay to identify small molecule agonists of the hypoxia (HIF-1) signaling pathway - cell viability counter screen (AID 1224844; calls by dose curve; also: nearly all actives have a fitted effect of over 50% in size; also: potency is read from the fitted curve at half-maximal effect)
Procedure, shortened: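 Cells (HRE-bla ME-180, 2,000 per well) sat 5 hrs at 37C, got compound for 17 hrs, were read for CCF4-AM FRET, and were finally lysed with CellTiter-Glo for a 30 min room-temperature luminescence read.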

[8] = qHTS assay to identify small molecule antagonists of the estrogen related receptor signaling pathway with the pleiotropic PPARgamma coactivator (PGC) from Tox21 10K library (AID 1224841; call rule not given here; also: actives are mostly falling curves and most rising ones were filed inactive; nearly all actives have a fitted effect of over 50% in size; also: potency is read from the fitted curve at half-maximal effect)
Procedure, shortened: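 qHTS antagonist format: PGC/ERR cells, 2k/well, compound in DMSO by pin transfer after 6 h attachment, 18 h treatment at 37 C, One-Glo luminescence read at 30 min.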

[9] = qHTS assay to identify small molecule agonists of the estrogen related receptor signaling pathway with the pleiotropic PPARgamma coactivator (PGC) from Tox21 10K library (AID 1224842); also: nearly all actives have a fitted effect of over 15% in size; also: potency is read from the fitted curve at half-maximal effect
Procedure, shortened: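 PGC/ERR reporter cells (NTP line) were seeded 2,000 per well, rested 6 h at 37 C/5% CO2, then pin-dosed with compounds in DMSO for 18 h at 37 C; luciferase read by One-Glo luminescence after 30 min at room temperature.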

[10] = qHTS assay to identify small molecule agonists of the constitutive androstane receptor (CAR) signaling pathway - cell viability counter screen (AID 1224836); also: series mostly up to about 92 µM; nearly all actives have a fitted effect of over 45% in size
Procedure, shortened: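 HepG2-CYP2B6-hCAR, 2500 cells/well, 4 h pre-incubation; cpd 15 conc + PK11195 0.75 uM final; 23 h, 37 C/5% CO2; CellTiter-Fluor, fluorescence.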
% is scaled to controls: 0 for no effect and ±100 for the full control effect.

CCOC(=O)c1ccccc1C
inactive: Potency [1] | Potency [2] | Potency [3] | Potency [4] | Potency [5]

CN1CCCN=C1/C=C/c1cccs1
inactive: Potency [1] | Potency [2] | Potency [6] | Potency [4] | Potency [5] | Potency [7]

CC(COc1ccc(C(C)(C)C)cc1)OS(=O)OCCCl (stereo not drawn)
active: Potency [2] 0.274 µM | Potency [6] 1.73 µM | Potency [4] 0.614 µM | Potency [8] 1.23 µM | Potency [7] 1.75 µM
inactive: Potency [1] | Potency [3] | Potency [5]

NC(=O)N(O)[C@@H]1C=C[C@H](Oc2cccc(Oc3ccc(F)cc3)c2)C1
active: Potency [1] 31.7 µM | Potency [9] 27.3 µM
inactive: Potency [2] | Potency [5] | Potency [7]

O=C(c1ccc(O)cc1)c1ccc(Cl)cc1
active: Potency [1] 64.7 µM | Potency [3] 49.6 µM
inactive: Potency [10] | Potency [4] | Potency [7]

CC(N)CN (stereo not drawn)
inactive: Potency [1] | Potency [2] | Potency [4] | Potency [5] | Potency [7]

C=CCNc1nc(NCC=C)nc(N2CCN(C(c3ccc(F)cc3)c3ccc(F)cc3)CC2)n1
inactive: Potency [1] | Potency [2] | Potency [3] | Potency [4] | Potency [5] | Potency [7]

CO[Si](C)(OC)OC
inactive: Potency [1] | Potency [2] | Potency [4] | Potency [5] | Potency [7]

N#C[C@@H]1C[C@@H]2C[C@@H]2N1C(=O)[C@@H](N)C12CC3CC(CC(O)(C3)C1)C2
inactive: Potency [1] | Potency [2] | Potency [6] | Potency [3] | Potency [4] | Potency [8] | Potency [9] | Potency [5] | Potency [7]

[O]=[Bi]
inactive: activity change, negative = inhibition [1] 1.77% [at 10.5 µM] | viability change, negative = cytotoxic [10] 0.628% [at 8.39 µM] | activity change, negative = cytotoxicity [7] 28.4% [at 6.97 µM]

O=C(Nc1ccccc1)Nc1ccccc1
inactive: Potency [10] | Potency [4] | Potency [8] | Potency [7]
active: Potency [1] 6.36 µM

CCCCCCCC/C=C\CCCCCCCC(=O)OC
inactive: Potency [1] | Potency [2] | Potency [6] | Potency [3] | Potency [5] | Potency [7]

O=[N+]([O-])c1cccc(S(=O)(=O)NCCNS(=O)(=O)c2cccc([N+](=O)[O-])c2)c1
inactive: Potency [1] | Potency [6] | Potency [3] | Potency [4] | Potency [7]

O=C(CCCN1CCN(c2ccc(F)cc2)CC1)NC1c2ccccc2CSc2ccccc21 (stereo not drawn)
inactive: Potency [1] | Potency [3] | Potency [4] | Potency [5] | Potency [7]
active: Potency [6] 29.8 µM

Cc1oc(C)c(C(=O)Nc2ccccc2)c1C
inactive: Potency [2] | Potency [4] | Potency [7]

CCc1nn(CCCN2CCN(c3cccc(Cl)c3)CC2)c(=O)n1CCOc1ccccc1
inactive: Potency [1] | Potency [6] | Potency [3] | Potency [4] | Potency [5]

CCCCCCCCCCOS(=O)(=O)O
inactive: Potency [10] | Potency [6] | Potency [3] | Potency [4] | Potency [5] | Potency [7]

Cc1nccn1-c1ccc(Sc2cccc(C3(C(N)=O)CCOCC3)c2)cc1
inactive: Potency [1] | Potency [6] | Potency [4] | Potency [9] | Potency [5] | Potency [7]
active: Potency [3] 9.69 µM

C=CC(C)(C)CC(=O)OC
active: Potency [6] 15.4 µM | Potency [7] 12.3 µM
inactive: Potency [1] | Potency [3] | Potency [5]

COc1ccc(CCC(=O)c2c(O)cc(O[C@@H]3O[C@H](CO)[C@@H](O)[C@H](O)[C@H]3O[C@@H]3O[C@@H](C)[C@H](O)[C@@H](O)[C@H]3O)cc2O)cc1O
inactive: Potency [10] | Potency [2] | Potency [4] | Potency [9] | Potency [5] | Potency [7]

COCCOC
active: Potency [6] 9.24 µM | Potency [7] 4.67 µM
inactive: Potency [3] | Potency [5]

O=C(O)c1snc(Cl)c1Cl
inactive: Potency [10] | Potency [2] | Potency [6] | Potency [3] | Potency [4] | Potency [5] | Potency [7]

COc1cc2ncnc(Nc3ccc(F)c(Cl)c3)c2cc1OCCCN1CCOCC1
inactive: Potency [1] | Potency [6] | Potency [3] | Potency [9] | Potency [5]

CC(Cl)C(Cl)Cl (stereo not drawn)
inactive: Potency [10] | Potency [2] | Potency [5]

COc1cc2c(N3CCN(C(=O)Nc4ccc(OC(C)C)cc4)CC3)ncnc2cc1OCCCN1CCCCC1
active: Potency [6] 15 µM | Potency [4] 29.8 µM | Potency [9] 33.5 µM
inactive: Potency [1] | Potency [8] | Potency [5]

CC(=O)N(c1onc(C)c1C)S(=O)(=O)c1ccc(N)cc1
inactive: Potency [1] | Potency [6] | Potency [3] | Potency [4] | Potency [5] | Potency [7]

OCC1CC=CCC1 (stereo not drawn)
inactive: Potency [10] | Potency [6] | Potency [3] | Potency [4] | Potency [5] | Potency [7]

CN(C(=O)C(Cl)Cl)c1ccc(OC(=O)c2ccco2)cc1
inactive: Potency [2] | Potency [6] | Potency [3] | Potency [4] | Potency [5] | Potency [7]

Nc1ccc(Cl)cc1[N+](=O)[O-]
inactive: Potency [10] | Potency [4] | Potency [8] | Potency [5] | Potency [7]

CCOC(=O)CC(=O)C(=O)OCC
inactive: Potency [1] | Potency [3] | Potency [9] | Potency [5]
